# Records with an inconclusive call do not appear. A call without a number means that no potency is given here. Active and inactive are the calls of the source. Calls follow the shape of the dose curve; as a rule, active = well fitted curve in the direction sought with a large enough effect; inconclusive = small, poorly fitted or top-dose-only effect, or another doubt; inactive = no such curve, though single readings can be large; an effect the other way counts as inactive or inconclusive.
# Assays:
# [1] = MultiTox-Fluor Cytotoxicity Assay - LYMP1-001 - Dead Cells (AID 946); settings: LYMP1-001 lymphoblastoid cells, dead-cell protease fluorescence; series mostly up to 92.2 µM;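 also: cells exposed to compound for 16 h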
# In short: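 AC50 from Hill fit of concentration-response; data normalized to DMSO (basal) and 15 uM tetraoctylammonium bromide (100%). LYMP1-001 lymphoblastoid cells, 2500/well, 16 hr compound at 37 C; dead-cell protease fluorescence, Ex/Em 485/520.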
# [2] = Cell Viability - LYMP1-002 - Assay at 16 hr (AID 948); settings: LYMP1-002 lymphoblastoid cell viability; series mostly up to 92.2 µM
# In short: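 In this qHTS, lymphoblastoid LYMP1-002 cells (human) receive compounds for 16 hr at 37 C. Viability is taken from CellTiter-Glo ATP luminescence, and AC50 derives from standard Hill fits.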
# [3] = MultiTox-Fluor Cytotoxicity Assay - LYMP1-002 - Live Cells (AID 955); settings: LYMP1-002 lymphoblastoid live-cell protease fluorescence viability; series mostly up to 46.1 µM;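 also: cells exposed to compound for 16 hours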
# In short: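 LYMP1-002 lymphoblastoid cells; 2500 cells/well; 16 hr compound exposure, 37 C; MultiTox-Fluor reagent 60 min RT; live-cell fluorescence Ex/Em=405/510; qHTS concentration-response, Hill-equation AC50; tetraoctylammonium bromide positive control.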
# [4] = MultiTox-Fluor Cytotoxicity Assay - LYMP1-002 - Dead Cells (AID 960); settings: LYMP1-002 lymphoblastoid cells, dead-cell protease fluorescence; series mostly up to 46.1 µM;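 also: cells exposed to compound for 16 h at 37 °C; nearly all actives have a fitted effect of over 60% in size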
# In short: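 Readout: fluorescence at 485/520 from cell-impermeant bis-AAF-R110 cleaved by proteases leaking from damaged cells. LYMP1-002 lymphoblastoid line, 16 hr compound treatment at 37 C, concentration-response in qHTS format; Hill-equation AC50 values.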
# [5] = MultiTox-Fluor Cytotoxicity Assay - LYMP1-003 - Dead Cells (AID 961); settings: LYMP1-003 lymphoblastoid cells, dead-cell protease fluorescence; series mostly up to 92.2 µM;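 also: cells exposed to compound for 16 h at 37 °C; nearly all actives have a fitted effect of over 70% in size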; also: potency is read from the fitted curve at half-maximal effect
# In short: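 Human lymphoblastoid LYMP1-003 cells (2500/well) were treated with compounds for 16 hr at 37 C in complete medium. Dead-cell protease release was read by bis-AAF-R110 fluorescence (Ex/Em 485/520). AC50 came from Hill fits, normalized to DMSO and 15 uM tetraoctylammonium bromide.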
# [6] = MultiTox-Fluor Cytotoxicity Assay - LYMP1-003 - Live Cells (AID 962); settings: LYMP1-003 lymphoblastoid cells, MultiTox-Fluor live-cell protease fluorescence; series mostly up to 92.2 µM;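 also: cells exposed to compound for 16 hours at 37 °C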; also: potency is read from the fitted curve at half-maximal effect
# In short: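 Readout: live-cell fluorescence (Ex/Em=405/510) from GF-AFC cleavage after 60 min MultiTox-Fluor reagent at room temperature. Lymphoblastoid LYMP1-003 cells, 16 hr compound treatment, 37 C. Concentration-response fitted to standard Hill equation for AC50.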
# [7] = Cell Viability - LYMP1-003 - Assay at 24 hr (AID 963); settings: LYMP1-003 lymphoblastoid cell viability; series mostly up to 92.2 µM; also: potency is read from the fitted curve at half-maximal effect
# In short: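 CellTiter-Glo luminescence (intracellular ATP) read after 24 hr, 37 C compound exposure of 2500 LYMP1-003 human lymphoblastoid cells/well in complete medium; qHTS concentration series; AC50 via standard Hill equation.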
# [8] = Cell Viability - LYMP1-003 - Assay at 40 hr (AID 964); settings: LYMP1-003 lymphoblastoid viability; series mostly up to 92.2 µM; also: nearly all actives have a fitted effect of over 60% in size; also: potency is read from the fitted curve at half-maximal effect
# In short: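 LYMP1-003 lymphoblastoid cells, 2500/well; 5 hr preincubation, 40 hr compound exposure, 37 C; CellTiter-Glo 30 min RT; luminescence; Hill-fit AC50. Positive control tetraoctylammonium bromide.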
# [9] = Cell Viability - LYMP2-003 (AID 965); settings: LYMP2-003 lymphoblastoid cell viability; series mostly up to 92.2 µM;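 also: cells exposed to compounds for 24 h before reading; nearly all actives have a fitted effect of over 50% in size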; also: potency is read from the fitted curve at half-maximal effect
# In short: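 qHTS, human lymphoblastoid line, 2500 cells/well, complete medium. 24 h drug, 37 C. ATP-based luminescent readout; Hill-fit AC50.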
# [10] = MultiTox-Fluor Cytotoxicity Assay - LYMP1-001 - Live Cells (AID 947); settings: LYMP1-001 lymphoblastoid cells, live-cell protease fluorescence viability; series mostly up to 92.2 µM
Structure (SMILES),outcome [1],outcome [2],outcome [3],outcome [4],Potency [5],Potency [6],Potency [7],Potency [8],Potency [9],outcome [10]
C=C(C)C(N)=O,inactive,inactive,inactive,inactive,inactive,inactive,inactive,inactive,inactive,–
O=C(O)c1ccc(Cl)c(Cl)c1,inactive,inactive,inactive,–,inactive,inactive,inactive,inactive,inactive,inactive
COc1ccccc1[N+](=O)[O-],inactive,inactive,inactive,inactive,inactive,inactive,inactive,inactive,inactive,–
O=C(O)c1ccccc1Cl,inactive,inactive,inactive,inactive,inactive,inactive,inactive,inactive,inactive,–
COc1cccc2sc(N)nc12,inactive,inactive,inactive,–,inactive,inactive,inactive,inactive,inactive,inactive
FC(F)(F)c1cccc(Cl)c1,–,inactive,inactive,inactive,inactive,inactive,inactive,inactive,inactive,inactive
CC(O)CC(C)O (stereo not given),inactive,inactive,inactive,–,inactive,inactive,inactive,inactive,inactive,inactive
ClC/C=C/CCl,–,inactive,inactive,inactive,inactive,inactive,inactive,inactive,inactive,inactive
O=[N+]([O-])c1ccccc1CCO,inactive,inactive,inactive,–,inactive,inactive,inactive,inactive,inactive,inactive
CC(C)=CCl,inactive,inactive,inactive,–,inactive,inactive,inactive,inactive,inactive,inactive
NC(=O)/N=N/C(N)=O,inactive,inactive,inactive,inactive,–,inactive,inactive,inactive,inactive,–
CC(C)C=O,inactive,inactive,inactive,inactive,inactive,inactive,inactive,inactive,inactive,–
OCCO,inactive,inactive,inactive,inactive,inactive,inactive,inactive,inactive,inactive,–
Cc1cc([N+](=O)[O-])ccc1N,inactive,inactive,inactive,–,inactive,inactive,inactive,inactive,inactive,–
CCCCC(CC)COC(=O)CCCCC(=O)OCC(CC)CCCC (stereo not given),inactive,inactive,inactive,inactive,inactive,inactive,inactive,inactive,inactive,–
CC(C)(C)c1ccc(OCC2CO2)cc1 (stereo not given),inactive,inactive,inactive,–,inactive,inactive,inactive,inactive,inactive,inactive
c1ccc2n[nH]nc2c1,inactive,inactive,inactive,–,inactive,inactive,inactive,inactive,inactive,inactive
O=Nc1ccc(NO)cc1,inactive,inactive,inactive,inactive,inactive,–,inactive,inactive,50.1 µM (active),–
CC(=O)OC(C)=O,inactive,inactive,inactive,inactive,inactive,inactive,inactive,inactive,inactive,–
C=CCOC(=O)CCCCCCCC,inactive,inactive,inactive,inactive,inactive,inactive,inactive,inactive,–,–
C=C(C)C(=O)OCCCCCCCCCC,inactive,inactive,inactive,inactive,inactive,inactive,inactive,inactive,inactive,–
Nc1nc(CC(=O)O)cs1,inactive,inactive,inactive,inactive,inactive,inactive,inactive,inactive,inactive,–
CCCCC(=O)N(C)C,inactive,inactive,inactive,inactive,inactive,inactive,inactive,inactive,inactive,–
CCCCCCCCC,inactive,inactive,inactive,inactive,inactive,inactive,inactive,inactive,inactive,–
COc1cccc(N)c1,–,inactive,inactive,inactive,inactive,inactive,inactive,inactive,inactive,inactive

Structure (SMILES),outcome [1],outcome [2],outcome [3],outcome [4],Potency [5],Potency [6],Potency [7],Potency [8],Potency [9],outcome [10]
CC(N)CN (stereo not given),inactive,inactive,inactive,inactive,inactive,inactive,inactive,inactive,inactive,–
C=CC(=O)OCCCC,–,inactive,inactive,inactive,inactive,inactive,inactive,inactive,inactive,inactive
NC(=O)CCCCC(N)=O,inactive,inactive,inactive,inactive,inactive,inactive,inactive,inactive,inactive,–
Cc1ccc2c(c1[N+](=O)[O-])C(=O)c1ccccc1C2=O,inactive,inactive,inactive,inactive,inactive,inactive,inactive,inactive,inactive,–
Cc1ccc(C(C)(C)C)cc1,inactive,inactive,inactive,inactive,inactive,inactive,inactive,inactive,inactive,–
CCOC(C)(C)C,inactive,inactive,inactive,inactive,inactive,inactive,inactive,inactive,inactive,–
O=C(O)c1cccc(Cl)c1Cl,inactive,inactive,inactive,–,inactive,inactive,inactive,inactive,inactive,–
C=C(C)C(=O)OCCCCCC,inactive,inactive,inactive,inactive,inactive,inactive,inactive,inactive,inactive,–
O=[N+]([O-])c1cc(C(F)(F)F)ccc1Cl,inactive,inactive,inactive,–,inactive,inactive,inactive,inactive,inactive,inactive
O=C(O)/C=C/C(=O)O,inactive,inactive,inactive,–,inactive,inactive,inactive,inactive,inactive,–
Cc1ccco1,–,inactive,inactive,inactive,inactive,inactive,inactive,inactive,inactive,inactive
Cc1ccc(C)c(O)c1,–,inactive,inactive,inactive,inactive,inactive,inactive,inactive,inactive,inactive
O=C1OC(=O)c2c(Br)c(Br)c(Br)c(Br)c21,–,inactive,inactive,inactive,inactive,inactive,inactive,inactive,inactive,inactive
CC(=O)CC(C)C,–,inactive,inactive,inactive,inactive,inactive,inactive,inactive,inactive,inactive
O=Cc1cccc(Br)c1,–,inactive,inactive,inactive,inactive,inactive,inactive,inactive,inactive,inactive
Nc1cc(Cl)c(N)c(Cl)c1,–,inactive,inactive,–,inactive,inactive,inactive,inactive,inactive,inactive
CCCCCCO,–,inactive,inactive,inactive,inactive,inactive,inactive,inactive,inactive,inactive
CCCCCCCCCCCCOCC1CO1 (stereo not given),–,inactive,inactive,–,inactive,inactive,inactive,inactive,inactive,inactive
CC(C)c1ccccc1,–,inactive,inactive,inactive,inactive,inactive,inactive,inactive,inactive,inactive
CC/C(C)=N/O,–,inactive,inactive,inactive,inactive,inactive,inactive,inactive,inactive,inactive
Nc1ccc([N+](=O)[O-])c(N)c1,–,inactive,inactive,–,inactive,inactive,inactive,inactive,inactive,inactive
Cc1cc(C)cc(O)c1,–,inactive,inactive,–,inactive,inactive,inactive,inactive,inactive,inactive
Cc1cc(C)cc(N)c1,–,inactive,inactive,inactive,inactive,inactive,inactive,inactive,inactive,–
CC=O,–,inactive,inactive,inactive,inactive,inactive,inactive,inactive,inactive,inactive
CCCCCO,–,inactive,inactive,inactive,inactive,inactive,inactive,inactive,inactive,inactive

Structure (SMILES),outcome [1],outcome [2],outcome [3],outcome [4],Potency [5],Potency [6],Potency [7],Potency [8],Potency [9],outcome [10]
CCCC(C)CO (stereo not given),–,inactive,inactive,inactive,inactive,inactive,inactive,inactive,inactive,inactive
Cc1ccc(C)cc1,–,inactive,inactive,–,inactive,inactive,inactive,inactive,inactive,inactive
CC1CCC2CC1C2(C)C (stereo not given),–,inactive,inactive,inactive,inactive,inactive,inactive,inactive,inactive,inactive
CC=C(Cl)Cl,–,inactive,inactive,inactive,inactive,inactive,inactive,inactive,inactive,inactive
O=C1C=CCCC1,–,inactive,inactive,inactive,inactive,inactive,inactive,inactive,inactive,inactive
CCCCCNCCCCC,–,inactive,inactive,inactive,inactive,inactive,inactive,inactive,inactive,–
CNc1ccc([N+](=O)[O-])cc1,–,inactive,inactive,–,inactive,inactive,inactive,inactive,inactive,inactive
CCOC(=O)OCC,–,inactive,inactive,inactive,inactive,inactive,inactive,inactive,inactive,inactive
CC/C=C/C#N,–,inactive,inactive,inactive,inactive,inactive,inactive,inactive,inactive,inactive
O=Cc1ccc(C(=O)O)cc1,–,inactive,inactive,–,inactive,inactive,inactive,inactive,inactive,inactive
C=CC(=O)NC(C)C,–,inactive,inactive,–,inactive,inactive,inactive,inactive,inactive,inactive
c1ccc2[nH]cnc2c1,–,inactive,inactive,inactive,inactive,inactive,inactive,inactive,inactive,inactive
O=C1CCC(=O)O1,–,inactive,inactive,inactive,inactive,inactive,inactive,inactive,inactive,inactive
NC(=O)c1ccccc1[N+](=O)[O-],–,inactive,inactive,inactive,inactive,inactive,inactive,inactive,inactive,inactive
C/C=C(/C)C#N,–,inactive,inactive,inactive,inactive,inactive,inactive,inactive,inactive,inactive
Cc1ccc(C)c(N)c1,–,inactive,inactive,inactive,inactive,inactive,inactive,inactive,inactive,–
Nc1ccccc1S(=O)(=O)O,–,inactive,inactive,inactive,inactive,inactive,inactive,inactive,inactive,inactive
O=C(O)c1ccc(Cl)cc1Cl,–,inactive,inactive,inactive,inactive,inactive,inactive,inactive,inactive,inactive
CC/C=C1/OC(=O)c2ccccc21,–,inactive,inactive,–,inactive,inactive,inactive,inactive,inactive,inactive
S=C([S-])NCCNC(=S)[S-].[Zn+2],–,inactive,inactive,inactive,inactive,inactive,inactive,inactive,inactive,–
ICCc1ccccc1,–,inactive,inactive,inactive,inactive,inactive,inactive,inactive,inactive,inactive
CC(C)(C)OC=O,–,inactive,inactive,–,inactive,inactive,inactive,inactive,inactive,inactive
CC1=C(/C=C/C(C)=C/C=C/C(C)=C\C=O)C(C)(C)CCC1,–,–,–,–,31.6 µM (active),50.1 µM (active),63.1 µM (active),50.1 µM (active),39.8 µM (active),–
Nc1nc(-c2ccccc2)cs1,–,inactive,inactive,–,inactive,inactive,inactive,inactive,inactive,inactive
O=Cc1c(Cl)cccc1Cl,–,inactive,inactive,inactive,inactive,inactive,inactive,inactive,inactive,inactive

# From PubChem BioAssay (NCATS)
